D2 ag-1: agonists of human D2 dopamine receptor (beta-arrestin). activation, % (concentration not given with the values). actives 0.084% (n = 360,000). AID 624465. DiscoveRx PathHunter D2 beta-arrestin, luminescence, 90 min; 100% = 57 uM dopamine signal. P14416; in the data active = activation above about 40%
Target sequence (P14416 whole entry, looked up): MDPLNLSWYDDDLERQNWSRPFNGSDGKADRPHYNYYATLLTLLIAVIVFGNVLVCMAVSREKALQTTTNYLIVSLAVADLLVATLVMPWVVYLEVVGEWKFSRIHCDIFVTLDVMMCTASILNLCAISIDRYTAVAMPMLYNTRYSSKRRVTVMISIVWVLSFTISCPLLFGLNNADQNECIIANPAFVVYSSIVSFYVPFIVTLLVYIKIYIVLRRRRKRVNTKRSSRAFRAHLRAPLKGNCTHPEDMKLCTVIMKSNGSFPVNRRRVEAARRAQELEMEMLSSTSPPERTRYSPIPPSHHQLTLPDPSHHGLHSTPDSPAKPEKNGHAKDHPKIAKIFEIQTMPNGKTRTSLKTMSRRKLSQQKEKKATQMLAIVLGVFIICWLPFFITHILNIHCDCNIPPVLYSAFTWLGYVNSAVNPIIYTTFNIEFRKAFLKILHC
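DiscoveRx PathHunter D2 beta-arrestin cells (2,100/well) attached overnight, then compound-stimulated 90 min at 37 C in HBSS/10 mM HEPES/0.1% Tween-20 buffer; beta-galactosidase complementation read by luminescence after 1 h at ambient temperature. Dopamine 57 uM final (EC100) as control.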
D2 ag-2: agonists of human D2 dopamine receptor; P14416; HEK293 T-REx D2 cells, calcium flux agonist mode; activation, % at 2 µM; actives 0.53% (n = 340,000); AID 485358;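 active = activation over 3 SD above normal in the single-dose calcium agonist read, cut at about 30% in these data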; note: 0% is about no effect
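Agonism is scored from calcium flux in a force-coupled, inducible HEK293 cell line expressing D2, read kinetically for 180 s after compound addition against dopamine controls.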
D2 PAM-1: D2 dopamine receptor (human) potentiation; P14416; HEK293 T-REx D2, calcium flux, EC20 dopamine potentiation; potentiation, % at 10 µM; actives 0.34% (n = 340,000);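 active = potentiation over 3 SD above the plate norm, cut at about 30% in these data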; note: 0% is about no effect
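Tetracycline-induced HEK293 T-REx cells force-coupled to calcium signalling expressed D2; compounds were pin-added after a 10 s baseline, read kinetically 180 s, then an EC20 dopamine challenge followed with a further 180 s calcium read.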
D2 PAM-2: positive allosteric modulators of human D2 dopamine receptor | P14416 | DiscoveRx D2 beta-arrestin cells, luminescence, 90 min; 100% = 57 uM dopamine signal | potentiation, % (concentration not given with the values) | actives 0.23% (n = 360,000) | AID 624464; in the data active = potentiation above about 50%
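PathHunter beta-arrestin assay in DiscoveRx D2 cells. Compounds were added with an EC20 of dopamine (50 nM final) for 90 min at 37 deg C. Luminescence was read 1 h after detection reagent, with 57 uM dopamine as the EC100 control.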
D2 antag: antagonizes the human D2 dopamine receptor; HEK293 TREx D2 cells, calcium flux, dopamine EC80; inhibition, % at 10 µM; actives 2% (n = 340,000); AID 485344; in the data active = inhibition above about 30%; inactive = below that, where a call was filed; note: 0% is about no effect
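Calcium mobilization kinetics were recorded at 1 s intervals in tetracycline-induced HEK293 T-REx D2 cells, first for 180 s after compound addition and then 180 s after EC80 dopamine.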
* = called active by the depositor. Shown are actives, neighbours in structure and some others; about 2.4% of the full set was active somewhere.

Cc1ccc2sc(N3CCN(C(=O)C4COc5ccccc5O4)CC3)nc2c1C (stereo not given) was read as D2 ag-2 1 and D2 PAM-1 0.
O=C1C=C(c2cccc3c2sc2ccccc23)C[C@@H](c2ccc(Cl)cc2)C1 was read as D2 ag-1 -3, D2 ag-2 -1, D2 PAM-1 33*, D2 PAM-2 -4 and D2 antag 11.
For CCc1cccc(CC)c1NC(=O)/C(C#N)=C/c1ccccc1C(F)(F)F the results were D2 ag-1 10, D2 ag-2 -1, D2 PAM-1 -20, D2 PAM-2 96* and D2 antag -2.
`COc1ccc(CC(=O)OCC(=O)Nc2ccc3[nH]c(=O)[nH]c3c2)cc1` gave D2 ag-1 -2, D2 ag-2 0, D2 PAM-1 2, D2 PAM-2 inconclusive and D2 antag 5.
CC(C)N1CCc2c(sc(NC(=O)CCc3ccccc3)c2C(N)=O)C1 was read as D2 ag-1 -1, D2 ag-2 -1, D2 PAM-1 25, D2 PAM-2 -4 and D2 antag 10.
Screening Cc1ccc(C(C)C)c(OCCN(C)C)c1 returned D2 ag-1 0, D2 ag-2 0, D2 PAM-1 6, D2 PAM-2 -28 and D2 antag 4.
Cc1nc2nc(SCc3c(F)cccc3Cl)nn2c(C)c1Cc1ccccc1 was read as D2 ag-2 -1 and D2 PAM-1 4.
Screening Cc1cccc(-c2nc(CS(=O)CC(=O)NCc3cccs3)c(C)o2)c1 (stereo not given) returned D2 ag-1 -9, D2 ag-2 0, D2 PAM-1 3, D2 PAM-2 -3 and D2 antag 39*.
For COc1cc2ccccc2cc1C(=O)OCC(=O)c1c(N)n(C)c(=O)n(C)c1=O the results were D2 ag-1 -1, D2 ag-2 0, D2 PAM-1 1, D2 PAM-2 -21 and D2 antag 52*.
Cc1ccc(-n2nnnc2CNC(=O)c2cc(C(F)(F)F)cc(C(F)(F)F)c2)cc1C was read as D2 ag-2 0 and D2 PAM-1 -7.
Screening COc1ccc(CNC(=O)COC(=O)c2n[nH]c3ccccc23)cc1 returned D2 ag-1 -2, D2 ag-2 1, D2 PAM-1 -8, D2 PAM-2 20 and D2 antag 1.
`COc1cc(OC)cc(C(=O)OCC(=O)N2CCCC2)c1` gave D2 ag-1 -3, D2 ag-2 -5, D2 PAM-1 -12, D2 PAM-2 3 and D2 antag 12.
`COc1ccccc1N1CCN(S(=O)(=O)CCNC(=O)Cc2ccc(Cl)cc2)CC1` gave D2 ag-2 -1 and D2 PAM-1 -6.
O=C(NC1CCN(Cc2ccccc2)CC1)c1cncc(Br)c1 was read as D2 ag-1 -2, D2 ag-2 0, D2 PAM-1 -37, D2 PAM-2 -29 and D2 antag 85*.
Screening COCCn1c(C)cc(/C=C(\C#N)C(=O)OC(C)C(=O)Nc2ccc(NC(C)=O)cc2)c1C (stereo not given) returned D2 ag-1 0, D2 ag-2 0, D2 PAM-1 -3, D2 PAM-2 1 and D2 antag 33*.
Cc1nc2ccc(NC(=O)C3(C)CCCN(C(C)C)C3)cc2o1 (stereo not given) was read as D2 ag-1 -5 and D2 PAM-2 -9.
`COCCNCC1C(Oc2ccc(Cl)cc2)C(=O)N1c1ccccc1C` (stereo not given) gave D2 ag-1 1, D2 ag-2 1, D2 PAM-1 -34, D2 PAM-2 -23 and D2 antag 50*.
`O=c1nc2s/c(=C\c3ccco3)c(=O)n2nc1Cc1ccc(F)cc1` gave D2 ag-1 0, D2 ag-2 1, D2 PAM-1 6, D2 PAM-2 -8 and D2 antag 35*.
Screening Cc1ccc(OCCCCN2CCC(C)CC2)cc1 returned D2 ag-1 2, D2 ag-2 1, D2 PAM-1 -21, D2 PAM-2 -16 and D2 antag 49*.
`Cc1cc(C)c2c(n1)nn1c(C)c(CCC(=O)Nc3cccc(C)c3C)c(C)nc21` gave D2 ag-2 -1 and D2 PAM-1 12.

Source: PubChem BioAssay (National Center for Advancing Translational Sciences (NCATS))
